According to PubChem BioAssay AID720513 (Broad Institute, 2013):
Out of some 2,100 compounds screened, about 480 (23%) were called active. Not shown: some 5% with an inconclusive outcome.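 The calls were made as follows: active = fitted curve reaches 40% activation at or below the top valid concentration, in every replicate test; inconclusive = replicate tests disagree on the call; inactive = the rest, including activity in the opposite direction.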 Only a sample is shown. Potency and affinity values are given separately.

Assay: activators raising PGC1a acetylation in cells, dose response, cell-based, cherry-picked samples, set 6 (AID 720513);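 also: cells made to overexpress flag tagged PGC1a plus GCN5 acetyltransferase by viral infection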
Conditions: U2OS PGC1a acetylation AlphaLISA, overnight, 0 = neutral, -100 = inhibitor control; series mostly up to 19.5 µM; activation (acetylation increase): at the top concentration

Compound	activation (acetylation increase)
Cc1cc(C(=O)OCC(=O)N(C)c2ccccc2)ccc1[N+](=O)[O-]	10.2% (inactive)
COC(=O)c1ccc(Cl)c(NC(C)=O)c1	14.3% (inactive)
CCOc1cc(CNC2CCCC2)cc(Cl)c1OCc1ccc(F)cc1	-105% (inactive)
O=C(C[C@@H]1CC[C@@H](NS(=O)(=O)c2ccc(F)cc2)[C@H](CO)O1)N1CCN(c2ccccc2)CC1	26.8% (inactive)
O=C(C[C@H]1CC[C@@H](NS(=O)(=O)c2ccc(F)cc2)[C@H](CO)O1)N1CCN(c2ccccc2)CC1	24.9% [at 21 µM] (inactive)
C=CC[C@@H](CC(=O)N[C@@H](CO)Cc1ccccc1)C(=O)N[C@@H](COC(=O)[C@@H](CC=C)CC(=O)OC(C)(C)C)Cc1c[nH]c2ccccc12	22.7% (inactive)
COc1ccc(NC(=O)Nc2ccc3c(c2)CC(=O)N([C@H](C)CO)C[C@H](C)[C@@H](CN(C)CC2CCCCC2)O3)cc1	19.9% (inactive)
CNC(=O)COC(=O)c1cc(-c2ccco2)nc2ccccc12	21.4% [at 10 µM] (inactive)
Cc1nc(SCC(=O)OCc2ccccc2)c(C#N)c(-c2ccccc2)c1C(=O)Nc1ccccc1	10.7% (inactive)
COCC(=O)N1CC(=O)N2[C@@H](CO)[C@H](c3ccc(-c4ccncc4)cc3)[C@@H]2C1	-19.7% (inactive)
O=C(Nc1cccc(OC(F)(F)F)c1)c1ccc(-c2cccnc2)c2ccoc12	14.6% (inactive)
O=C(NCc1cccc(Cl)c1)c1ccc(-n2ccnc2)c2ccoc12	-31.3% (inactive)
CC(Oc1ccc2c3c(c(=O)oc2c1)CCC3)C(=O)N[C@@H](Cc1ccccc1)C(=O)O (stereo not given in full)	2.57% (inactive)
Nc1ncnc(NCc2ccc(F)cc2)c1[N+](=O)[O-]	-6.18% (inactive)
N#Cc1ccc(-c2ccc([C@@H]3[C@@H]4CN(S(=O)(=O)c5ccc(-c6ccccc6)cc5)C[C@H]3N4)cc2)cc1	-96.9% [at 21 µM] (inactive)
O=C(C1CCCCC1)N1C[C@@H]2N[C@H](C1)C2c1ccc(-c2cccc(F)c2)cc1 (stereo not given in full)	12.9% (inactive)
COc1cccc(S(=O)(=O)N2C[C@@H]3N[C@H](C2)C3c2ccc(-c3ccccc3C)cc2)c1 (stereo not given in full)	-19% (inactive)
N#Cc1cccc(-c2ccc([C@@H]3[C@@H]4CN(S(=O)(=O)c5ccc(-c6ccccc6)cc5)C[C@H]3N4)cc2)c1	-102% (inactive)
COc1cccc(-c2ccc(C3[C@@H]4CN(C(=O)C5CC5)C[C@H]3N4)cc2)c1 (stereo not given in full)	-20.8% (inactive)
COc1ccccc1-c1ccc([C@@H]2[C@@H]3CN(S(=O)(=O)c4ccc(-c5ccccc5)cc4)C[C@H]2N3)cc1	-95.8% (inactive)
O=S(=O)(c1ccc(-c2ccccc2)cc1)N1C[C@@H]2N[C@H](C1)[C@@H]2c1ccc(-c2cccnc2)cc1	-89.6% (inactive)
C[C@@H]1CN([C@H](C)CO)C(=O)c2cc(/C=C/c3ccccc3)cnc2O[C@@H]1CN(C)Cc1cccnc1	3.6% [at 21 µM] (inactive)
COc1cc(CNCCN2CCOCC2)ccc1OCc1ccc(Cl)cc1Cl	-59.2% (inactive)

Compound	activation (acetylation increase)
C[C@@H]1CN([C@H](C)CO)C(=O)c2cc(C#Cc3ccccc3)cnc2O[C@@H]1CN(C)C(=O)c1ccccn1	-6.46% (inactive)
O=C(CN1C(=O)C2CC=CCC2C1=O)Nc1nccs1 (stereo not given)	-9.37% (inactive)
CN(C)CCCNC(=O)CC1C[C@H](C(=O)N2CCCCC2)[C@@]2(CCc3ccccc3)c3[nH]c4ccccc4c3CCN2C1=O (stereo not given in full)	-11.9% (inactive)
COc1ccc(-n2c(C)c([N+](=O)[O-])c3ccc(O)c(CN(C)C)c32)cc1	-13% (inactive)
COc1cc(O)c(C(CC(=O)N2CCOCC2)c2ccc(N(C)C)cc2)c(OC)c1 (stereo not given)	4.72% (inactive)
CNC[C@H]1Oc2ccc(NC(=O)CCN3CCOCC3)cc2C(=O)N([C@H](C)CO)C[C@H]1C	-13.7% [at 21 µM] (inactive)
C=CCN(c1ccc(C(=O)Nc2ccc3c(c2)OCO3)cc1)S(C)(=O)=O	28.3% (inactive)
Cc1cccc(S(=O)(=O)N2C[C@@H]3N[C@H](C2)C3c2ccc(-c3ccccc3C)cc2)c1 (stereo not given in full)	-95.3% (inactive)
N#Cc1ccc(-c2ccc(C3[C@@H]4CN(S(=O)(=O)c5ccc(F)cc5)C[C@H]3N4)cc2)cc1 (stereo not given in full)	-93.4% (inactive)
CCCSc1nnc(Sc2nnnn2-c2ccccc2)s1	-36.7% (inactive)
COc1ccc(CCN2C(=O)c3[nH]nc(-c4ccccc4O)c3C2c2ccccc2)cc1OC (stereo not given)	9.8% (inactive)
COc1ccc(CCN2C(=O)CC(C(C)c3ccccc3)C2=O)cc1OC (stereo not given)	8.2% (inactive)
CCCCN(C)Cc1c(C)[nH]c2ccccc2c1=O	10.8% (inactive)
COc1ccccc1-c1ccc([C@@H]2[C@@H](CO)N(C(C)=O)C23CN(C(C)=O)C3)cc1	-6.94% (inactive)
CC1(Cc2ccc(Cl)cc2)C(=O)Nc2ccc(-c3cccnc3)cc21 (stereo not given)	-18.9% (inactive)
CO[C@H]1CN(C)C(=O)c2cc(NC(=O)Nc3ccc(Cl)cc3)ccc2OC[C@H](C)NC[C@@H]1C	20.2% (inactive)
CO[C@H]1CN(C)C(=O)c2ccc(NC(=O)c3ccc(-c4ccccc4)cc3)cc2OC[C@H](C)NC[C@@H]1C	5.16% [at 21 µM] (inactive)
CCc1oc2c(C)c(O)ccc2c(=O)c1-c1ccc2ccccc2n1	12% (inactive)
CC1CCCN(Cc2c(O)ccc3c4c(c(=O)oc23)CCCC4)C1 (stereo not given)	50.2% (inactive)
N#Cc1ccc(Cn2c(=O)c(C#N)c3n(c2=O)CCC3)cc1	-13.7% (inactive)
CC(C)Cn1cnc2c(N)nc3ccccc3c21	16.5% (inactive)
Cc1cc(C)n(-c2ccc(Cl)c(C(=O)OCC(N)=O)n2)n1	-15% (inactive)
